{"source": "paper PMC10726135", "about": "“HNF4α isoforms regulate the circadian balance between carbohydrate and lipid metabolism in the liver”", "note": "In all, about 18,000 sequences were measured (“log2 normalized intensity”: median about 0.36, highest 2% from about 7.3 on). The sample as a whole holds a higher share of the highest values than the screen did.", "data": [{"molecular_target": "T1, HNF4alpha8 (COS-7 nuclear extract) (Homo sapiens, UniProt P41235-5 1-452)", "T1 sequence": "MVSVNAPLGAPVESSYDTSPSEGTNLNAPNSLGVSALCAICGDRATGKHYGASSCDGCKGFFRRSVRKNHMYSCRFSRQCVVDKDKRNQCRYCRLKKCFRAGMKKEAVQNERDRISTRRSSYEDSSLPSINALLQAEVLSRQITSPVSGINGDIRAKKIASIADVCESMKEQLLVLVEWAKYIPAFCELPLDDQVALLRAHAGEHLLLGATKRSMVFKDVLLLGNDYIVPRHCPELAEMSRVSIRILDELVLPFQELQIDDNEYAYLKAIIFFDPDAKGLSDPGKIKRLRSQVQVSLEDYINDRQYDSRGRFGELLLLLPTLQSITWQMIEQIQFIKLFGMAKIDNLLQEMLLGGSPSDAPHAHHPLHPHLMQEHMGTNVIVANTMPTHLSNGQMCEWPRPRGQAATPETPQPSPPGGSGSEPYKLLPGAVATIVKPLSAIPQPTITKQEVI", "test": "protein-binding microarray; COS-7 nuclear extract on double-stranded Agilent 4x180k PBM; binding buffer, salt, pH and temperature not given in the material; high values mean tight binding", "details": "chain copies: 2; label: 3' end of strand 1 on the slide; dsDNA, one strand shown", "in_short": "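The binding signal is Agilent software's gProcessedSignal after background correction and normalization. Arrays were a custom Agilent SurePrint G3 4x180k design of double-stranded ~60-nt oligonucleotides with ~44,000 test sequences in quadruplicate, probed with nuclear extracts of COS-7 cells transiently expressing a human HNF4α isoform. Scans were made at 2-µm resolution on an Agilent G2565CA scanner.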", "units": {"binding signal": "log2 normalized intensity"}, "values": [{"sequence": "TCTTCAGGCTGGGGCCCCATCGACCTTTGCGCCTAGGGAGATTAGAGTATCGGTCGA", "binding signal": 7.4}, {"sequence": "GTCTCTCAGGCACAGCTCGACCTTTGACCTGCCTAGGGAGATTAGAGTATCGGTCGA", "binding signal": 10}, {"sequence": "AAGGGAGAAAGACATGTTTCTAACTGCCCGGCCTAGGGAGATTAGAGTATCGGTCGA", "binding signal": 0.0984}, {"sequence": "GGCAAGATTTTGTCCTGAGTTATTGGAAGAGCCTAGGGAGATTAGAGTATCGGTCGA", "binding signal": 0.282}, {"sequence": "CTGTACCCTATGCACCCCACAGTGCTGTTTGCCTAGGGAGATTAGAGTATCGGTCGA", "binding signal": 1.71}, {"sequence": "TACCTGTGCAGATATTTAACCTTTGATCTGGCCTAGGGAGATTAGAGTATCGGTCGA", "binding signal": 8.15}, {"sequence": "ACTTTGCCTTTTGGCTAAAGTCCAAATTCCGCCTAGGGAGATTAGAGTATCGGTCGA", "binding signal": 6.01}, {"sequence": "TCAGGAGCCCCACAGAGCAAAGGTCATGCAGCCTAGGGAGATTAGAGTATCGGTCGA", "binding signal": 6.34}, {"sequence": "ACATTAATCAGTCGCGTATCTGACTTTATCGCCTAGGGAGATTAGAGTATCGGTCGA", "binding signal": 0.606}, {"sequence": "AAGTGCGTCCTGTGGCAAAGGTGAATGACCGCCTAGGGAGATTAGAGTATCGGTCGA", "binding signal": 2.99}, {"sequence": "CATTTTTTTCCACCCTCCCCTCCCCCTCCTGCCTAGGGAGATTAGAGTATCGGTCGA", "binding signal": 6.32}, {"sequence": "CAATCCAGAAGGCGCTGAACTTTGCCTTGTGCCTAGGGAGATTAGAGTATCGGTCGA", "binding signal": 5.04}, {"sequence": "AAATGAAGTGGTATCCTGCAGTCAGTCTGAGCCTAGGGAGATTAGAGTATCGGTCGA", "binding signal": -0.508}, {"sequence": "CCTGACCCCCAGTGGAATGTGCCCTTTGACGCCTAGGGAGATTAGAGTATCGGTCGA", "binding signal": 5.75}, {"sequence": "ATCTCCAAACGAGACTTTGGACTTTGGACTGCCTAGGGAGATTAGAGTATCGGTCGA", "binding signal": 11.9}, {"sequence": "TAGGTACTATTATTAGAGTCCCTTTTTTAGGCCTAGGGAGATTAGAGTATCGGTCGA", "binding signal": 0.509}, {"sequence": "GGTCTCCTTGCCCCACCCCCCACCCCAGAAGCCTAGGGAGATTAGAGTATCGGTCGA", "binding signal": 6.87}, {"sequence": "TTCACAGAGCAAGGGTCCAGATTAGAGCACGCCTAGGGAGATTAGAGTATCGGTCGA", "binding signal": 2.52}, {"sequence": "ATGCCAGATGACCTTTGCCCTTGACTTTTTGCCTAGGGAGATTAGAGTATCGGTCGA", "binding signal": 9.28}, {"sequence": "ATGTTAGTCTTGAGTCCCAAAGTCCAAAGGGCCTAGGGAGATTAGAGTATCGGTCGA", "binding signal": 6.25}, {"sequence": "GTACTTTGTACATGGGAATAGACATTCCAGGCCTAGGGAGATTAGAGTATCGGTCGA", "binding signal": 1.99}, {"sequence": "CCTCTGAAAACTTTTACTGGGAAGAGATAAGCCTAGGGAGATTAGAGTATCGGTCGA", "binding signal": -0.817}, {"sequence": "CCCAGGGACTTTGGCCTTACTTGGCCTGTTGCCTAGGGAGATTAGAGTATCGGTCGA", "binding signal": 3.01}, {"sequence": "GACCTTCAGATGCAGTCCAGAAGGTCAGGAGCCTAGGGAGATTAGAGTATCGGTCGA", "binding signal": 4.19}]}]}
